Measurements: PubChem BioAssay (NCI)
Values joined by “and” are separate entries in the source; they are usually repeats but may differ in a detail not shown here. Identical values can stand only once. About 83,000 compounds went through this panel and 20% of them were active in at least one assay; those are over-represented in the sample as a whole.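 Note: values are percent growth. 100 is the growth of untreated cells, values between 100 and 0 indicate rising inhibition; between -100 and 0 indicates cell death.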 Active and inactive are the calls of the source. How the source made its calls: active means growth percent below 10; inactive means the rest.

Experiments:
Test in all cases: NCI-60 one-dose screen, 48 h (100 = growth as untreated, 0 = no growth, -100 = all killed)
Conditions in all cases: 10 µM unless noted
SR leukemia = tested on: SR leukemia
RPMI-8226 leukemia = tested on: RPMI-8226 leukemia
OVCAR-8 ovarian = tested on: OVCAR-8 ovarian
OVCAR-5 ovarian = tested on: OVCAR-5 ovarian
OVCAR-4 ovarian = tested on: OVCAR-4 ovarian
SK-OV-3 ovarian = tested on: SK-OV-3 ovarian
IGROV1 ovarian = tested on: IGROV1 ovarian
OVCAR-3 ovarian = tested on: OVCAR-3 ovarian
HS 578T breast = tested on: HS 578T breast
NCI/ADR-RES ovarian = tested on: NCI/ADR-RES ovarian
T-47D breast = tested on: T-47D breast
MDA-MB-435 melanoma = tested on: MDA-MB-435 melanoma
SW-620 colon = tested on: SW-620 colon
MCF7 breast = tested on: MCF7 breast
HCT-116 colon = tested on: HCT-116 colon
HCC-2998 colon = tested on: HCC-2998 colon
BT-549 breast = tested on: BT-549 breast
KM12 colon = tested on: KM12 colon

Measured: growth

Cn1ccnc1CN1CCSC(C(=O)Nc2ccccc2)C1 (stereo unspecified)
inactive: SR leukemia 96.8% | RPMI-8226 leukemia 88.5% | OVCAR-8 ovarian 95.5% | OVCAR-5 ovarian 83.1% | OVCAR-4 ovarian 90.7% | SK-OV-3 ovarian 98.7% | IGROV1 ovarian 94.5% | OVCAR-3 ovarian 102% | HS 578T breast 95.9% | NCI/ADR-RES ovarian 92.7% | T-47D breast 90.7% | MDA-MB-435 melanoma 92.2% | SW-620 colon 96.9% | MCF7 breast 91.6% | HCT-116 colon 96.2% | HCC-2998 colon 98.6%

COc1c(NC=O)c2c(c([N+](=O)[O-])c1OC)C(=O)OC2
inactive: SR leukemia 86.9% | RPMI-8226 leukemia 78% and 96.5% | OVCAR-8 ovarian 101% and 109% | OVCAR-5 ovarian 120% and 99.7% | OVCAR-4 ovarian 103% | SK-OV-3 ovarian 107% and 108% | IGROV1 ovarian 103% | OVCAR-3 ovarian 115% | HS 578T breast 109% and 86.8% | NCI/ADR-RES ovarian 117% and 108% | T-47D breast 109% and 93.1% | BT-549 breast 94.4% | MDA-MB-435 melanoma 115% and 101% | SW-620 colon 109% and 103% | MCF7 breast 97.2% and 89.6% | HCT-116 colon 108% and 106% | HCC-2998 colon 105% and 89.9% | KM12 colon 109% and 102%

CCOC(=O)c1cnn(CC(O)CC)c1NC(=O)NCc1ccccc1C(F)(F)F (stereo unspecified)
inactive: SR leukemia 114% | RPMI-8226 leukemia 81% | OVCAR-8 ovarian 102% | OVCAR-5 ovarian 103% | OVCAR-4 ovarian 106% | SK-OV-3 ovarian 91.4% | IGROV1 ovarian 94.9% | OVCAR-3 ovarian 107% | HS 578T breast 109% | T-47D breast 86.7% | BT-549 breast 84.4% | MDA-MB-435 melanoma 105% | SW-620 colon 108% | MCF7 breast 93.7% | HCT-116 colon 78.5% | HCC-2998 colon 100%

Cc1ccc(C(=O)Nc2nc3c(s2)CN(Cc2ccccc2)CC3)cn1
inactive: SR leukemia 64% | RPMI-8226 leukemia 77.8% | OVCAR-8 ovarian 95.7% | OVCAR-5 ovarian 103% | OVCAR-4 ovarian 78.7% | SK-OV-3 ovarian 89.2% | IGROV1 ovarian 82.4% | OVCAR-3 ovarian 88.1% | HS 578T breast 98.3% | NCI/ADR-RES ovarian 70.5% | T-47D breast 83.8% | BT-549 breast 94.9% | SW-620 colon 69.8% | MCF7 breast 64% | HCT-116 colon 80.7% | HCC-2998 colon 77.9% | KM12 colon 49.6%
active: MDA-MB-435 melanoma 7.68%

CCc1c2c(nc3ccc(OCc4ccc(B5OC(C)(C)C(C)(C)O5)cc4)cc13)-c1cc3c(c(=O)n1C2)COC(=O)[C@]3(O)CC
inactive: SR leukemia 11.8% | RPMI-8226 leukemia 10.4% | OVCAR-8 ovarian 10.6% | OVCAR-5 ovarian 10% | OVCAR-4 ovarian 23.7% | IGROV1 ovarian 12.8% | HS 578T breast 38.4% | BT-549 breast 28.8% | SW-620 colon 15.6% | HCC-2998 colon 26.7%
active: SK-OV-3 ovarian -1.58% | OVCAR-3 ovarian 0.732% | T-47D breast 0.841% | MDA-MB-435 melanoma 9.46% | MCF7 breast 2.53% | HCT-116 colon 2.03% | KM12 colon 0.421%

CN(C)CCCn1c2c(c3ccc(N4CCNCC4)cc3c1=O)C(=O)c1ccccc1-2
active: SR leukemia -16.4% | RPMI-8226 leukemia -32.4% | OVCAR-8 ovarian -8.9% | OVCAR-4 ovarian -22.9% | SK-OV-3 ovarian 6.3% | IGROV1 ovarian 5.77% | OVCAR-3 ovarian -0.802% | NCI/ADR-RES ovarian -13.8% | SW-620 colon -21.6% | MCF7 breast -28.2% | HCT-116 colon -89.1% | HCC-2998 colon -68.9% | KM12 colon -32.1%
inactive: OVCAR-5 ovarian 16.5% | HS 578T breast 49.1% | T-47D breast 44% | MDA-MB-435 melanoma 20%

COc1ccc(Oc2nc(Nc3ccc(N4CCOCC4)cc3)ncc2NC(=O)c2cccc(C(F)(F)F)c2)cc1
inactive: SR leukemia 35.7% | RPMI-8226 leukemia 59.8% | OVCAR-8 ovarian 78.5% | OVCAR-5 ovarian 111% | OVCAR-4 ovarian 96.4% | SK-OV-3 ovarian 85.7% | IGROV1 ovarian 88.5% | OVCAR-3 ovarian 82.7% | HS 578T breast 91.4% | T-47D breast 76.5% | BT-549 breast 96.9% | MDA-MB-435 melanoma 98.2% | SW-620 colon 87.1% | MCF7 breast 79.3% | HCT-116 colon 70.2% | HCC-2998 colon 75.9% | KM12 colon 59.3%

COc1cc(/C=C2\C(=O)N(CCCCn3c4ccccc4c(=O)c4ccccc43)c3ccccc32)cc(OC)c1O
inactive: SR leukemia 14.7% | RPMI-8226 leukemia 35.2% | OVCAR-8 ovarian 50.1% | OVCAR-5 ovarian 91% | OVCAR-4 ovarian 56.1% | SK-OV-3 ovarian 97.1% | IGROV1 ovarian 52.3% | OVCAR-3 ovarian 31.6% | HS 578T breast 68.8% | T-47D breast 66.1% | BT-549 breast 51.1% | SW-620 colon 47.4% | MCF7 breast 22.8% | HCT-116 colon 57.6% | HCC-2998 colon 92.4% | KM12 colon 58.4%
active: MDA-MB-435 melanoma 6.24%

COc1ccc(CN2CCc3c(Cl)nc(N)nc3C2=O)c(OC)c1
inactive: RPMI-8226 leukemia 12.7% [100 µM] | OVCAR-5 ovarian 45.1% [100 µM] | OVCAR-4 ovarian 15.2% [100 µM] | HS 578T breast 49.9% [100 µM] | T-47D breast 12.8% [100 µM] | KM12 colon 11.1% [100 µM]
active: SR leukemia 3.87% [100 µM] | OVCAR-8 ovarian 1.04% [100 µM] | SK-OV-3 ovarian 8.93% [100 µM] | OVCAR-3 ovarian -22.4% [100 µM] | NCI/ADR-RES ovarian 4.29% [100 µM] | BT-549 breast -20.3% [100 µM] | MDA-MB-435 melanoma 1.81% [100 µM] | SW-620 colon -46.8% [100 µM] | MCF7 breast 6.65% [100 µM] | HCT-116 colon -72.7% [100 µM] | HCC-2998 colon -85.9% [100 µM]

COc1cc(F)c(/C=C/c2cc(/C=C/c3cc(OC)c(OC)cc3F)n(-c3cc(F)cc(F)c3)n2)cc1OC
inactive: RPMI-8226 leukemia 18% | OVCAR-8 ovarian 36.6% | OVCAR-5 ovarian 51.4% | OVCAR-4 ovarian 49.9% | SK-OV-3 ovarian 108% | OVCAR-3 ovarian 24.2% | HS 578T breast 38% | NCI/ADR-RES ovarian 12% | T-47D breast 64% | BT-549 breast 75.5% | HCT-116 colon 100% | HCC-2998 colon 85.5% | KM12 colon 27.9%
active: SR leukemia 8.98% | MDA-MB-435 melanoma -4.07% | SW-620 colon 0.82% | MCF7 breast 8.88%

O=C(Nc1ncc(Cc2cccc(C(F)(F)F)c2)s1)c1ccc2c(c1)OCCO2
inactive: RPMI-8226 leukemia 17.6% | OVCAR-8 ovarian 23.2% | OVCAR-5 ovarian 37.1% | OVCAR-4 ovarian 37.1% | SK-OV-3 ovarian 35.3% | IGROV1 ovarian 23.4% | HS 578T breast 21.4% | T-47D breast 42.5% | SW-620 colon 37% | MCF7 breast 13.9% | HCT-116 colon 10.9% | HCC-2998 colon 20.3% | KM12 colon 11.1%
active: SR leukemia 6.85% | OVCAR-3 ovarian -8.1% | MDA-MB-435 melanoma 3.47%

Nc1ccc(S(=O)(=O)c2ccc(N)cc2)cc1
inactive: SR leukemia 99.7% and 121% | RPMI-8226 leukemia 96.7% and 85.4% | OVCAR-8 ovarian 97.2% and 93.1% | OVCAR-5 ovarian 104% and 96.4% | OVCAR-4 ovarian 111% and 117% | SK-OV-3 ovarian 118% and 102% | IGROV1 ovarian 108% and 61% | OVCAR-3 ovarian 121% and 112% | HS 578T breast 106% and 96.8% | T-47D breast 104% and 100% | BT-549 breast 104% and 110% | MDA-MB-435 melanoma 94.6% | SW-620 colon 108% and 92.5% | MCF7 breast 99.5% and 104% | HCT-116 colon 107% and 94.9% | HCC-2998 colon 98% and 108% | KM12 colon 106% and 109%

N#Cc1ccccc1OCC(=O)Nc1nc2c(s1)COc1ccccc1-2
inactive: RPMI-8226 leukemia 96.8% | OVCAR-8 ovarian 106% | OVCAR-5 ovarian 85.4% | OVCAR-4 ovarian 99.1% | SK-OV-3 ovarian 94.7% | OVCAR-3 ovarian 110% | HS 578T breast 99.7% | T-47D breast 86.2% | BT-549 breast 122% | MDA-MB-435 melanoma 104% | SW-620 colon 103% | MCF7 breast 91.4% | HCT-116 colon 102% | HCC-2998 colon 103% | KM12 colon 105%
active: SR leukemia -19.5% | IGROV1 ovarian -3.12%

CCCCCCCCCCCCCCCCCCn1cc(COc2ccc(C=O)cc2)nn1
inactive: SR leukemia 85.6% | RPMI-8226 leukemia 95.3% | OVCAR-8 ovarian 102% | OVCAR-5 ovarian 120% | OVCAR-4 ovarian 103% | SK-OV-3 ovarian 91.3% | OVCAR-3 ovarian 96.8% | HS 578T breast 110% | NCI/ADR-RES ovarian 96.4% | T-47D breast 88.6% | BT-549 breast 100% | MDA-MB-435 melanoma 109% | SW-620 colon 104% | MCF7 breast 92.8% | HCT-116 colon 76.8% | HCC-2998 colon 99.8% | KM12 colon 86.3%

COc1ccc(-c2c[nH]c(C(=O)O)c2-c2cc(OC)c(OC)c(OC)c2)cc1
active: OVCAR-3 ovarian -2.04% | HS 578T breast 9.64% | MDA-MB-435 melanoma -21.3%
inactive: SR leukemia 18.7% | RPMI-8226 leukemia 36% | OVCAR-8 ovarian 51.4% | OVCAR-5 ovarian 80.6% | OVCAR-4 ovarian 49.9% | SK-OV-3 ovarian 53.2% | NCI/ADR-RES ovarian 24.2% | T-47D breast 15.3% | BT-549 breast 65.8% | SW-620 colon 23.6% | MCF7 breast 24.2% | HCT-116 colon 29.6% | HCC-2998 colon 84.6% | KM12 colon 25%

Cc1nn(-c2nc(-c3cc4ccccc4oc3=O)cs2)c(C)c1N=Nc1ccccc1
inactive: SR leukemia 90.4% | RPMI-8226 leukemia 101% | OVCAR-8 ovarian 106% | OVCAR-5 ovarian 106% | OVCAR-4 ovarian 102% | SK-OV-3 ovarian 110% | OVCAR-3 ovarian 101% | HS 578T breast 108% | NCI/ADR-RES ovarian 104% | T-47D breast 95.3% | BT-549 breast 99.7% | MDA-MB-435 melanoma 101% | SW-620 colon 103% | MCF7 breast 89.3% | HCT-116 colon 105% | HCC-2998 colon 111% | KM12 colon 100%
